Our source for the outcome and Potency values is PubChem BioAssay (NCATS).

Structures are written as SMILES. Records with an inconclusive call do not appear. Active and inactive are the calls of the source. The call rests on the fitted dose curve; in most records, active means well fitted curve in the direction sought with a large enough effect; inconclusive means small, poorly fitted or top-dose-only effect, or another doubt; inactive means no such curve, though single readings can be large; an effect the other way counts as inactive or inconclusive.

Assay [1] in a line: Cell Viability - LYMP1-002 - Assay at 16 hr (AID 948). A digest of the protocol:
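Acute cytotoxicity is scored as a concentration-dependent fall in intracellular ATP in a human lymphoblastoid line (LYMP1-002) after 16 hr compound exposure at 37 C, measured by luciferase luminescence.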

Assay [2] is described as follows: MultiTox-Fluor Cytotoxicity Assay - LYMP1-002 - Live Cells (AID 955). The method, boiled down:
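After 16 h compound exposure at 37 C, live LYMP1-002 lymphoblastoid cells (2500/well) were quantified by cleavage of cell-permeant GF-AFC substrate, read at 405/510 nm after 60 min. Concentration-response fitted with Hill equation for AC50.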

The nature of assay [3]: MultiTox-Fluor Cytotoxicity Assay - LYMP1-002 - Dead Cells (AID 960). Further: nearly all actives have a fitted effect of over 60% in size. A digest of the protocol:
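Dead-cell fluorescence (Ex/Em 485/520) after 16 h compound exposure at 37 C of LYMP1-002 lymphoblastoid cells in complete medium; AC50 by Hill equation, with data scaled between DMSO and 15 uM tetraoctylammonium bromide.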

Assay [4] can be described thus: MultiTox-Fluor Cytotoxicity Assay - LYMP1-003 - Dead Cells (AID 961). Further: nearly all actives have a fitted effect of over 70% in size. Further: potency means the concentration at half of the fitted maximal effect. The method, boiled down: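 LYMP1-003 human lymphoblastoid cells (2500/well) exposed to compound 16 h at 37 C in complete medium; dead-cell protease read with bis-AAF-R110 fluorescence (Ex/Em 485/520) after 60 min at room temperature. Normalized to DMSO and 15 uM tetraoctylammonium bromide; AC50 from Hill fit.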

Assay [5] can be described thus: Cell Viability - LYMP1-003 - Assay at 24 hr (AID 963). Further: potency means the concentration at half of the fitted maximal effect. A digest of the protocol:
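Concentration-response qHTS: ATP loss measured by CellTiter-Glo luminescence after 24 h compound exposure at 37 C. Cells were LYMP1-003 human lymphoblastoid, 2500 per well. AC50 derived via standard Hill equation modeling.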

Assay [6] can be described thus: Cell Viability - LYMP1-003 - Assay at 40 hr (AID 964). Further: nearly all actives have a fitted effect of over 60% in size. Further: potency means the concentration at half of the fitted maximal effect. A digest of the protocol: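 Viability is taken as cellular ATP, read by CellTiter-Glo luminescence after 40 h of compound exposure at 37 C. Cells: human lymphoblastoid line LYMP1-003 at 2500/well; AC50 values derived by Hill-equation fitting of concentration-response data.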
A short description of assay [7]: Cell Viability - LYMP2-003 (AID 965).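 Further: cells exposed to compounds for 24 h before reading; nearly all actives have a fitted effect of over 50% in size.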 Further: potency means the concentration at half of the fitted maximal effect. A digest of the protocol:
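Acute cytotoxicity is scored as a concentration-dependent drop in intracellular ATP, measured by luciferase luminescence in human lymphoblastoid cells treated for 24 hours at 37 C. AC50 values derive from Hill-equation modelling.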

Assay [8] is described as follows: Cell Viability - LYMP2-004 (AID 966). Further: nearly all actives have a fitted effect of over 65% in size. Further: potency means the concentration at half of the fitted maximal effect. A digest of the protocol: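 AC50 values come from Hill modelling of concentration-dependent loss of intracellular ATP, measured by CellTiter-Glo luminescence. Human LYMP2-004 lymphoblastoid cells (2500/well) were exposed to compound for 24 h at 37 C.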
A short description of assay [9]: Cell Viability - LYMP2-009 (AID 968). Further: nearly all actives have a fitted effect of over 55% in size. Further: potency means the concentration at half of the fitted maximal effect.
Assay [10] in a line: Cell Viability - LYMP2-013 (AID 970). Further: nearly all actives have a fitted effect of over 55% in size. Further: potency means the concentration at half of the fitted maximal effect. A digest of the protocol:
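qHTS cytotoxicity: ATP-dependent luminescence (CellTiter-Glo, 30 min room temperature) read after 24 h compound exposure at 37 C of 2500 LYMP2-013 lymphoblastoid cells per well. Concentration-response fitted with Hill equation to give AC50.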

Assay [11] can be described thus: Cell Viability - LYMP2-019 (AID 973). Further: nearly all actives have a fitted effect of over 55% in size. Further: potency means the concentration at half of the fitted maximal effect. The method, boiled down:
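AC50 values come from Hill-equation fits of luminescent intracellular ATP (CellTiter-Glo, 30 min, room temperature) following 24 h compound exposure at 37 C. Cells: LYMP2-019 lymphoblastoid line, 2500 per well, in complete culture medium.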

A short description of assay [12]: Cell Viability - LYMP2-021 (AID 974). Further: nearly all actives have a fitted effect of over 55% in size. Further: potency means the concentration at half of the fitted maximal effect. The method, boiled down:
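AC50 values come from Hill-equation fits to CellTiter-Glo luminescence (ATP content), read after 24 hour compound exposure at 37 C of 2500 LYMP2-021 lymphoblastoid cells/well; tetraoctylammonium bromide as positive control.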

Assay [13] can be described thus: Cell Viability - LYMP2-023 (AID 975). Further: nearly all actives have a fitted effect of over 55% in size. Further: potency means the concentration at half of the fitted maximal effect. The method, boiled down: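 Intracellular ATP, read by CellTiter-Glo luminescence, reports viability after 24 hr compound exposure at 37 C. 2500 lymphoblastoid cells/well (LYMP2-023) seeded 5 hr beforehand; Hill fits give AC50; positive control tetraoctylammonium bromide.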
Assay [14] is described as follows: MultiTox-Fluor Cytotoxicity Assay - LYMP1-001 - Live Cells (AID 947).
Assay [15] is described as follows: MultiTox-Fluor Cytotoxicity Assay - LYMP1-003 - Live Cells (AID 962). Further: potency means the concentration at half of the fitted maximal effect. The method, boiled down:
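Live-cell protease activity (GF-AFC substrate, 405/510 nm, 60 min at room temperature) after 16 h, 37 C compound exposure of human lymphoblastoid LYMP1-003 cells; concentration-response fitted to the Hill equation for AC50.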

Assay [16] can be described thus: Cell Viability - LYMP2-005 (AID 967). Further: series mostly up to about 92 µM. The method, boiled down:
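qHTS viability screen in LYMP2-005 cells: 24 h at 37 C with compound, ATP luminescence via CellTiter-Glo, AC50 from Hill curves.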

The nature of assay [17]: Cell Viability - LYMP2-011 (AID 969). Further: nearly all actives have a fitted effect of over 60% in size. Further: potency means the concentration at half of the fitted maximal effect. The method, boiled down:
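Cytotoxicity qHTS with ATP content as read-out: lymphoblastoid cells (2500/well) exposed to compound for 24 h at 37 C, then luciferase luminescence measured. Concentration-response data fitted with the standard Hill equation to give AC50.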

Assay [18] in a line: Cell Viability - LYMP2-015 (AID 971). Further: nearly all actives have a fitted effect of over 55% in size. Further: potency means the concentration at half of the fitted maximal effect. A digest of the protocol: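 Cytotoxicity readout: decrease in intracellular ATP (CellTiter-Glo luminescence) in 2500 LYMP2-015 lymphoblastoid cells/well after 24 h compound exposure at 37 C. Concentration-response data fitted with the standard Hill equation to give AC50.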
The nature of assay [19]: Cell Viability - LYMP2-017 (AID 972). The method, boiled down: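 CellTiter-Glo luminescence (cellular ATP, 30 min RT) measured cytotoxicity after 24 hr compound treatment at 37 C. Cells were a human lymphoblastoid line, LYMP2-017, plated at 2500/well and incubated 5 hr first; concentration-response fitted with Hill equation for AC50.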

`O=Nc1ccc(NO)cc1`: the compound was classed as inactive in [1], in assay [2] and in assay [3]. Besides, the Potency entry in assay [4], in assay [5], in assay [6] and in assay [13] was “inactive” throughout. The Potency in assay [7], in [8], in assay [9], in assay [10], in assay [11] and in assay [12] was 50.1 µM (active) each time.
On to `Nc1cccc2c(=O)[nH][nH]c(=O)c12`, for which the compound was classed as inactive in assay [14], in assay [1], in assay [2], in assay [3] and in [16]. Moreover, the Potency entry in assay [4], in [15], in [5], in assay [6], in assay [7] and in assay [8] was “inactive” throughout. Further, the Potency entry in assay [9], in [17], in [10], in assay [18], in assay [19] and in [11] was “inactive” in each case. Besides, the Potency entry in assay [12] and in [13] was “inactive” throughout.
With `CCCOCC(C)OCC(C)O` (stereo not given), the compound was called inactive in assay [14], in assay [1] and in assay [16]. Further, the Potency result in [4], in assay [15], in [5], in [6], in [7] and in assay [8] was “inactive” each time. In addition, the Potency entry in assay [9], in [10], in assay [18], in assay [11], in [12] and in assay [13] was “inactive” throughout.
Turning to `Cc1cc(C(=O)O)ccc1[N+](=O)[O-]`, the outcome in assay [14], in assay [1], in assay [2], in assay [3] and in [16] was inactive. The Potency entry in assay [4], in [15], in assay [5], in assay [6], in assay [7] and in assay [8] was “inactive” each time. Further, the Potency entry in assay [9], in [17], in [10], in [18], in assay [19] and in [11] was “inactive” throughout. Further, the Potency entry in [12] and in assay [13] was “inactive” each time.
In the case of `CNC(=O)c1ccccc1`, the compound was classed as inactive in assay [14], in assay [1], in assay [2], in assay [3] and in [16]. Moreover, the Potency entry in assay [4], in assay [15], in assay [5], in [6], in [7] and in assay [8] was “inactive” in each case. Further, the Potency result in assay [9], in assay [17], in [10], in assay [18], in assay [19] and in assay [11] was “inactive” each time. Moreover, the Potency entry in assay [12] and in [13] was “inactive” throughout.
Regarding `O=P(O)(OCc1ccccc1)OCc1ccccc1`, the call in assay [14], in assay [1], in assay [2], in assay [3] and in [16] was inactive. Also, the Potency entry in assay [4], in assay [15], in assay [6], in assay [7], in assay [8] and in [9] was “inactive” throughout. In addition, the Potency result in assay [17], in assay [10], in assay [18], in assay [11], in assay [12] and in assay [13] was “inactive” each time.
On to `CCCCCNCCCCC`, for which the compound was classed as inactive in assay [1], in assay [2], in assay [3] and in [16]. For the same compound, the Potency entry in [4], in [15], in assay [5], in [6], in assay [7] and in [8] was “inactive” in each case. For the same compound, the Potency entry in assay [9], in assay [17], in assay [10], in assay [18], in assay [19] and in assay [11] was “inactive” in each case. Further, the Potency result in [12] and in assay [13] was “inactive” each time.
As to `O=[N+]([O-])c1ccc2nc[nH]c2c1`, the outcome in assay [14], in assay [2] and in assay [3] was inactive. Moreover, the Potency entry in assay [4], in assay [15], in assay [5], in assay [6], in assay [7] and in assay [8] was “inactive” each time. Besides, the Potency entry in [9], in assay [17], in [10], in assay [18], in [19] and in [11] was “inactive” each time. The Potency result in assay [12] and in assay [13] was “inactive” throughout.
As to `CC1=C(/C=C/C(C)=C/C=C/C(C)=C\C=O)C(C)(C)CCC1`, the Potency in assay [4] was 31.6 µM (active); in assay [15], 50.1 µM (active); in assay [5] it was 63.1 µM (active); in [6] it was 50.1 µM (active); in assay [7], 39.8 µM (active); in [8], 31.6 µM (active). The Potency in [9] is 50.1 µM (active); in assay [17] it was 50.1 µM (active); in [10], 50.1 µM (active); in [18] it was 39.8 µM (active); in assay [11], 50.1 µM (active); in [12], 50.1 µM (active). Further, in [13], the Potency was 50.1 µM (active).
